Test results from paper PMC4336329 (PLoS ONE, 2015).
Out of some 310,000 compounds screened, about 14,000 (4.5%) showed an effect of 50% or more. The effect is printed as a negative number. What follows is part of a selection rich in strong results, with near analogues and random picks from the rest.

These compounds were tested against human ether-à-go-go-related gene (hERG) potassium channel (human, UniProt Q12809) (assay: primary screen, population patch clamp on CHO cells stably expressing hERG; higher = less effect of the substance).
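Also: peak tail current of the secondary pulse compared with the same well before compound.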

Chain of human ether-à-go-go-related gene (hERG) potassium channel (Q12809 whole entry, looked up): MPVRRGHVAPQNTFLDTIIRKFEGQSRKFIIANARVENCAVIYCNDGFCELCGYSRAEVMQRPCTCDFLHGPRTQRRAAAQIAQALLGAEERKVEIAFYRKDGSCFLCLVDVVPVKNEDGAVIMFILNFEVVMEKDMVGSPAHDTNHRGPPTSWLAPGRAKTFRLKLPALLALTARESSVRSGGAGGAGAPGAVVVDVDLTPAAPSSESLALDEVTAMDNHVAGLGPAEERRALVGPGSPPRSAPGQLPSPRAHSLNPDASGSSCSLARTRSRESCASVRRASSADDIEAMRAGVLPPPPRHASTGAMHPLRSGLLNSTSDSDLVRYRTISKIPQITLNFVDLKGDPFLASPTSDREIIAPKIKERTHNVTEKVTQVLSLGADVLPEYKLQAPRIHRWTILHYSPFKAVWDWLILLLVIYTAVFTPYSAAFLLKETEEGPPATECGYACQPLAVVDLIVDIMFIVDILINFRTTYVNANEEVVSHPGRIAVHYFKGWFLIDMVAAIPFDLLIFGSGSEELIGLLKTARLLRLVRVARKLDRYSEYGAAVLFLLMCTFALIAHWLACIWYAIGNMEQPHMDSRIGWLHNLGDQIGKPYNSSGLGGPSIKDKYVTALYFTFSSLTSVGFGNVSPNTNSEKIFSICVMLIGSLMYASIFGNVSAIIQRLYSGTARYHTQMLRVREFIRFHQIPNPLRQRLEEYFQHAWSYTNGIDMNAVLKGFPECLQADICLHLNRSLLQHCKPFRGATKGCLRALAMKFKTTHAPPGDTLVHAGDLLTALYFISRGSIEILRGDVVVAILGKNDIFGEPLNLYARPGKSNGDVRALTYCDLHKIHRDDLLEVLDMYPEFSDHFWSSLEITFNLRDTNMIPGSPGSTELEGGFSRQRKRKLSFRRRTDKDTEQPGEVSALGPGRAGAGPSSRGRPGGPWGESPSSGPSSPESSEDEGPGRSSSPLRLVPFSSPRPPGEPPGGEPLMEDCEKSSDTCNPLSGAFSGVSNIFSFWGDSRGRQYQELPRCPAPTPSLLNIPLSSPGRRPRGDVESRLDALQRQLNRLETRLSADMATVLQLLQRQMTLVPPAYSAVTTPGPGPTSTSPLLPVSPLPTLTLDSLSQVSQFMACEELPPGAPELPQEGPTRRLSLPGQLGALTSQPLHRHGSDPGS

With `CC1=CN2CC(O)CN=C2C=C1.Cl` (stereo not shown) as the compound, how does the “hERG current change (%, negative = inhibition) at 10uM” value read?
Its value is -1.57%.

For `C/C(=N\OC(=O)c1c(-c2ccccc2Cl)noc1C)c1ccncc1`, which “hERG current change (%, negative = inhibition) at 10uM” value is on record?
The value was -58.6%.

With `Cc1ccc(S(=O)(=O)N(C)CCCC(=O)NC(C)(C)C)cc1` as the compound, how does the “hERG current change (%, negative = inhibition) at 10uM” value read?
The value was 13.3%.

How did the “hERG current change (%, negative = inhibition) at 10uM” value turn out when `Cl.c1ccc2c(N3CCOCC3)c3c(nc2c1)CCC3` was run?
Its value is -35.2%.

`Cc1ccc2nc(-c3ccccc3)nc(SC(C)C(=O)NCc3cccs3)c2c1` (stereo not shown) was tested. Which “hERG current change (%, negative = inhibition) at 10uM” value did it give?
The value was 11.7%.

With `CCCN(CC1CC1)C(=O)COc1ccccc1C(=O)NCc1ccccc1` as the compound, how does the “hERG current change (%, negative = inhibition) at 10uM” value read?
Its value is -56%.

`CC(C)CN(C(=O)COC(=O)c1c2c(nc3ccccc13)CCC2)c1c(N)n(Cc2ccccc2)c(=O)[nH]c1=O` was tested. Which “hERG current change (%, negative = inhibition) at 10uM” value did it give?
The value was 4.06%.

`c1ccc(-c2nnc(OCc3cccnc3)c3ccccc23)cc1` was tested. Which “hERG current change (%, negative = inhibition) at 10uM” value did it give?
The value was -83.2%.

For `Cc1oc(-c2cc(F)ccc2F)nc1CN1CCN(c2ncnc3ccccc23)CC1`, which “hERG current change (%, negative = inhibition) at 10uM” value is on record?
Its value is -43.6%.

With `O=C(COc1ccc2c3c(c(=O)oc2c1)CCC3)N1CCN(c2ccccc2)CC1` as the compound, how does the “hERG current change (%, negative = inhibition) at 10uM” value read?
Its value is -12.6%.

`Cc1ccccc1-c1cc2nc(C)c(Cl)c(=O)n2[nH]1` was tested. Which “hERG current change (%, negative = inhibition) at 10uM” value did it give?
Its value is -8.26%.

How did the “hERG current change (%, negative = inhibition) at 10uM” value turn out when `O=C(CSc1ncn[nH]1)Nc1cccc(S(=O)(=O)N2CCCCCC2)c1` was run?
Its value is -77.1%.

`CCC(=O)N1CCN(c2ccc(NC(=O)c3cccs3)cc2)CC1` was tested. Which “hERG current change (%, negative = inhibition) at 10uM” value did it give?
The value was -0.84%.

`CCCCOc1ccccc1C(=O)NNC(=S)NC(=O)c1ccccc1[N+](=O)[O-]` was tested. Which “hERG current change (%, negative = inhibition) at 10uM” value did it give?
The value was 3.48%.

With `COC(=O)C1=C(c2ccc(OC)c(OC)c2)C[C@@H]2CC[C@H]1N2C(=O)NCCCOC(C)C` as the compound, how does the “hERG current change (%, negative = inhibition) at 10uM” value read?
The value was 15.3%.

Which “hERG current change (%, negative = inhibition) at 10uM” value does the source give for `CC(=O)Nc1ccc(S(=O)(=O)Nc2ccc3c(c2)OCO3)cc1` here?
The value was 17.2%.

How did the “hERG current change (%, negative = inhibition) at 10uM” value turn out when `COC(=O)c1ccccc1NC(=O)NCc1ccc2c(c1)OCO2` was run?
Its value is -11.4%.

With `CN(CCOc1ccc(Cl)cc1)C(=O)C1CCN(C(=O)c2ccc(F)cc2)CC1` as the compound, how does the “hERG current change (%, negative = inhibition) at 10uM” value read?
The value was -69.9%.

`COc1cccc(OC)c1OCCCCN1CCCC1` was tested. Which “hERG current change (%, negative = inhibition) at 10uM” value did it give?
The value was -2.47%.

With `COCCNC(=O)CCc1nnc(Cc2ccc(-c3ccccc3)cc2)o1` as the compound, how does the “hERG current change (%, negative = inhibition) at 10uM” value read?
The value was 14.5%.

With `FC(F)(F)c1cccc(OCCN2CCN(Cc3ccccc3)CC2)c1.O=C(O)C(=O)O` as the compound, how does the “hERG current change (%, negative = inhibition) at 10uM” value read?
The value was -40.8%.

How did the “hERG current change (%, negative = inhibition) at 10uM” value turn out when `CCc1ccc2[nH]c(=O)c(-c3ccccc3)c(O)c2c1` was run?
Its value is 17.5%.

With `COc1ccc(CCN(Cc2cc3ccc(C)cc3[nH]c2=O)C(C)=O)cc1OC` as the compound, how does the “hERG current change (%, negative = inhibition) at 10uM” value read?
The value was -65.1%.

How did the “hERG current change (%, negative = inhibition) at 10uM” value turn out when `CC(C)C[C@@H](CO)N1CCN(Cc2ccc(Br)cc2)CCC1=O` was run?
Its value is -13.5%.

Which “hERG current change (%, negative = inhibition) at 10uM” value does the source give for `CCN(CC)CCN(Cc1cc2cc(C)cc(C)c2[nH]c1=O)C(=S)NCc1ccco1` here?
Its value is -52.5%.

For `O=C(CN1CCN(S(=O)(=O)c2ccccc2[N+](=O)[O-])CC1)Nc1ccc(N2CCOCC2)cc1`, which “hERG current change (%, negative = inhibition) at 10uM” value is on record?
The value was -12.9%.

`Cc1ccccc1-c1cc(C(=O)NCc2cccs2)n(CC2CC(c3cccnc3)=NO2)n1` (stereo not shown) was tested. Which “hERG current change (%, negative = inhibition) at 10uM” value did it give?
Its value is -26.2%.

How did the “hERG current change (%, negative = inhibition) at 10uM” value turn out when `CC(C)(C)N1CC(C(=O)Nc2ccc(C#N)cc2)CC1=O` (stereo not shown) was run?
Its value is 11.6%.

With `Cl.c1ccc2c(Nc3nc(N4CCOCC4)c4ccccc4n3)cccc2c1` as the compound, how does the “hERG current change (%, negative = inhibition) at 10uM” value read?
The value was -6.79%.

Which “hERG current change (%, negative = inhibition) at 10uM” value does the source give for `O=C(NCc1ccc2c(c1)OCO2)C1CC(=O)N(c2ccc(F)cc2)C1` (stereo not shown) here?
Its value is -29.9%.

How did the “hERG current change (%, negative = inhibition) at 10uM” value turn out when `COc1cccc(-c2nc(CS(=O)(=O)CC(=O)NCCC(C)C)c(C)o2)c1` was run?
The value was -10.7%.

With `O=C(CCn1cccn1)N1CCCC(N2CCN(c3cccc(Cl)c3)CC2)C1` (stereo not shown) as the compound, how does the “hERG current change (%, negative = inhibition) at 10uM” value read?
Its value is -54.1%.

How did the “hERG current change (%, negative = inhibition) at 10uM” value turn out when `CN(C)c1ccc(/C=N/N(CCO)C2=NS(=O)(=O)c3ccccc32)cc1` was run?
Its value is 21.8%.

How did the “hERG current change (%, negative = inhibition) at 10uM” value turn out when `COc1cc(C)c(CNc2ccc(OC)c(OC)c2)cc1C` was run?
Its value is 7.7%.

`OCCC1CN(Cc2cccc3c2OCO3)CCN1C1CCCC1` (stereo not shown) was tested. Which “hERG current change (%, negative = inhibition) at 10uM” value did it give?
The value was -20.4%.

`CCC(Sc1ccc2nnc(-c3cccnc3)n2n1)C(=O)OC` (stereo not shown) was tested. Which “hERG current change (%, negative = inhibition) at 10uM” value did it give?
The value was -47%.

With `Cc1ccc(OCCNC(=O)c2ccccc2O)cc1` as the compound, how does the “hERG current change (%, negative = inhibition) at 10uM” value read?
Its value is 8.04%.

For `CCCCC(=O)Nc1ccc(C(=O)N2CCCC(C(=O)OCC)C2)cc1` (stereo not shown), which “hERG current change (%, negative = inhibition) at 10uM” value is on record?
The value was 7.66%.

`Cc1ccc(/C=N/Nc2cc(C)nc(NCc3ccccc3)n2)cc1` was tested. Which “hERG current change (%, negative = inhibition) at 10uM” value did it give?
Its value is -6.03%.

With `CC1CC(C)CN(S(=O)(=O)c2cccc3nsnc23)C1` (stereo not shown) as the compound, how does the “hERG current change (%, negative = inhibition) at 10uM” value read?
The value was 4.61%.

How did the “hERG current change (%, negative = inhibition) at 10uM” value turn out when `COc1ccc(C(=O)NCc2ccccc2OC)cc1` was run?
The value was -10.3%.

For `Cc1ccc(-n2cc(CN(C)Cc3nccn3C)c(-c3ccc(F)cc3)n2)cc1`, which “hERG current change (%, negative = inhibition) at 10uM” value is on record?
The value was -37.6%.

For `COc1ccc(CCN2C(=O)CC(N3CCN(S(=O)(=O)c4ccccc4)CC3)C2=O)cc1` (stereo not shown), which “hERG current change (%, negative = inhibition) at 10uM” value is on record?
Its value is -18.7%.

Which “hERG current change (%, negative = inhibition) at 10uM” value does the source give for `Cc1cccc(N2CCN(Cc3ccc4c(c3)OCO4)CC2)c1C` here?
Its value is 3.83%.

For `CCOC(=O)C1(CCOc2ccccc2)CCN(Cc2ccc(O)c(OC)c2)CC1`, which “hERG current change (%, negative = inhibition) at 10uM” value is on record?
Its value is -75.4%.

With `O=C(c1cc(-c2ccccc2)nc2ccccc12)N1N=C(C(F)F)CC1(O)C(F)F` (stereo not shown) as the compound, how does the “hERG current change (%, negative = inhibition) at 10uM” value read?
The value was -13.2%.

For `CCCCN(Cc1cccs1)S(=O)(=O)c1ccc(-c2ccc(=O)[nH]n2)s1`, which “hERG current change (%, negative = inhibition) at 10uM” value is on record?
Its value is -3.4%.

For `O=C(c1ccccc1)c1cccn1CC(=O)N1CCCCCC1`, which “hERG current change (%, negative = inhibition) at 10uM” value is on record?
The value was 5.2%.

Which “hERG current change (%, negative = inhibition) at 10uM” value does the source give for `O=C(O)c1cccc(CSc2nnc(-c3ccc(Cl)cc3)o2)c1` here?
Its value is 12.5%.

With `CNC(=O)COC(=O)c1ccccc1NC(=O)c1ccco1` as the compound, how does the “hERG current change (%, negative = inhibition) at 10uM” value read?
The value was -52.1%.

For `COC(C(=O)Nc1ccnn1C1CCN(Cc2ccc(Cl)s2)CC1)c1ccccc1` (stereo not shown), which “hERG current change (%, negative = inhibition) at 10uM” value is on record?
The value was -5.29%.

With `N/C(=N\OC(=O)CSc1ccccc1)c1ccccn1` as the compound, how does the “hERG current change (%, negative = inhibition) at 10uM” value read?
The value was 6.31%.

How did the “hERG current change (%, negative = inhibition) at 10uM” value turn out when `COc1ccc(CN2CCOCC2)cc1` was run?
The value was 10.7%.

`Cc1ccc(C(=O)NCCNC(=O)c2ccccn2)cc1` was tested. Which “hERG current change (%, negative = inhibition) at 10uM” value did it give?
Its value is 12.9%.

`COC(=O)C1=C[C@@H](C(=O)OC)[C@@H]2C3=C(C(=O)[C@]2(CC(C)C)NC(=O)c2ccccc2)[C@H](C)n2c(=O)n(-c4ccccc4)c(=O)n2[C@@H]3C1` was tested. Which “hERG current change (%, negative = inhibition) at 10uM” value did it give?
The value was -8.87%.
